# Source: the supplement of paper PMC12067093, “Discovery and optimisation of a covalent ligand for TRIM25 and its application to targeted protein ubiquitination” (Chemical Science, 2025)
# About 21,000 targets were measured; listed, in parts, are those with the largest changes and a random draw of the rest.
# Compound: Cc1cc(ccc1-c1ccccc1)C(=O)N1CCCN(CC1)C(=O)CCl [compound 10]
# Test: probe-labelled cysteine peptide fold change vs DMSO (competition) (log2 fold change); higher = less target engagement (more negative = stronger competition)
# Conditions: 10 µM; THP-1; incubation time: 4 h
# 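Further: competitive profiling in live THP-1 cells: cysteine peptides tagged with an iodoacetamide desthiobiotin (IA-DTB) probe, intensity after compound treatment relative to DMSO-treated cells.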
# UniProt P26639, sequence (P26639 whole entry, looked up): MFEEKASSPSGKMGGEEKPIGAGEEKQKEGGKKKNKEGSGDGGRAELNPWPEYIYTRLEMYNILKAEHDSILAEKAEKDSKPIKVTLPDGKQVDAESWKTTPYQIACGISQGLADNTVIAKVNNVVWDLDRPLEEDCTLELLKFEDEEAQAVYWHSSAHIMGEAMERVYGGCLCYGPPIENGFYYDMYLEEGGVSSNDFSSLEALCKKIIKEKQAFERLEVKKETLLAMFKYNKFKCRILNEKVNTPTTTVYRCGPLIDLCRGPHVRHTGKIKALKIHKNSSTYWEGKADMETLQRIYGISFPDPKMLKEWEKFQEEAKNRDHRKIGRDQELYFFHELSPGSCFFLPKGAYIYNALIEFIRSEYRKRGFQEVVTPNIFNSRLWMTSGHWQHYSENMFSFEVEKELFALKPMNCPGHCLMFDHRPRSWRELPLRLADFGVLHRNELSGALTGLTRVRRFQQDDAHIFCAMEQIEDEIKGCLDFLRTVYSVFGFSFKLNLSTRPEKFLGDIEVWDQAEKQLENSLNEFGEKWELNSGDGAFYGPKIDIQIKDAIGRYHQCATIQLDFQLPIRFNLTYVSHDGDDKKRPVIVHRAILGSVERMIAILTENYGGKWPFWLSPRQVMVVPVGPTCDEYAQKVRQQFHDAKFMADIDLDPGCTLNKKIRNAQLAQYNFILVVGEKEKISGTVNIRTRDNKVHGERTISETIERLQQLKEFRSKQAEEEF
# UniProt P18583, sequence (P18583 whole entry, looked up): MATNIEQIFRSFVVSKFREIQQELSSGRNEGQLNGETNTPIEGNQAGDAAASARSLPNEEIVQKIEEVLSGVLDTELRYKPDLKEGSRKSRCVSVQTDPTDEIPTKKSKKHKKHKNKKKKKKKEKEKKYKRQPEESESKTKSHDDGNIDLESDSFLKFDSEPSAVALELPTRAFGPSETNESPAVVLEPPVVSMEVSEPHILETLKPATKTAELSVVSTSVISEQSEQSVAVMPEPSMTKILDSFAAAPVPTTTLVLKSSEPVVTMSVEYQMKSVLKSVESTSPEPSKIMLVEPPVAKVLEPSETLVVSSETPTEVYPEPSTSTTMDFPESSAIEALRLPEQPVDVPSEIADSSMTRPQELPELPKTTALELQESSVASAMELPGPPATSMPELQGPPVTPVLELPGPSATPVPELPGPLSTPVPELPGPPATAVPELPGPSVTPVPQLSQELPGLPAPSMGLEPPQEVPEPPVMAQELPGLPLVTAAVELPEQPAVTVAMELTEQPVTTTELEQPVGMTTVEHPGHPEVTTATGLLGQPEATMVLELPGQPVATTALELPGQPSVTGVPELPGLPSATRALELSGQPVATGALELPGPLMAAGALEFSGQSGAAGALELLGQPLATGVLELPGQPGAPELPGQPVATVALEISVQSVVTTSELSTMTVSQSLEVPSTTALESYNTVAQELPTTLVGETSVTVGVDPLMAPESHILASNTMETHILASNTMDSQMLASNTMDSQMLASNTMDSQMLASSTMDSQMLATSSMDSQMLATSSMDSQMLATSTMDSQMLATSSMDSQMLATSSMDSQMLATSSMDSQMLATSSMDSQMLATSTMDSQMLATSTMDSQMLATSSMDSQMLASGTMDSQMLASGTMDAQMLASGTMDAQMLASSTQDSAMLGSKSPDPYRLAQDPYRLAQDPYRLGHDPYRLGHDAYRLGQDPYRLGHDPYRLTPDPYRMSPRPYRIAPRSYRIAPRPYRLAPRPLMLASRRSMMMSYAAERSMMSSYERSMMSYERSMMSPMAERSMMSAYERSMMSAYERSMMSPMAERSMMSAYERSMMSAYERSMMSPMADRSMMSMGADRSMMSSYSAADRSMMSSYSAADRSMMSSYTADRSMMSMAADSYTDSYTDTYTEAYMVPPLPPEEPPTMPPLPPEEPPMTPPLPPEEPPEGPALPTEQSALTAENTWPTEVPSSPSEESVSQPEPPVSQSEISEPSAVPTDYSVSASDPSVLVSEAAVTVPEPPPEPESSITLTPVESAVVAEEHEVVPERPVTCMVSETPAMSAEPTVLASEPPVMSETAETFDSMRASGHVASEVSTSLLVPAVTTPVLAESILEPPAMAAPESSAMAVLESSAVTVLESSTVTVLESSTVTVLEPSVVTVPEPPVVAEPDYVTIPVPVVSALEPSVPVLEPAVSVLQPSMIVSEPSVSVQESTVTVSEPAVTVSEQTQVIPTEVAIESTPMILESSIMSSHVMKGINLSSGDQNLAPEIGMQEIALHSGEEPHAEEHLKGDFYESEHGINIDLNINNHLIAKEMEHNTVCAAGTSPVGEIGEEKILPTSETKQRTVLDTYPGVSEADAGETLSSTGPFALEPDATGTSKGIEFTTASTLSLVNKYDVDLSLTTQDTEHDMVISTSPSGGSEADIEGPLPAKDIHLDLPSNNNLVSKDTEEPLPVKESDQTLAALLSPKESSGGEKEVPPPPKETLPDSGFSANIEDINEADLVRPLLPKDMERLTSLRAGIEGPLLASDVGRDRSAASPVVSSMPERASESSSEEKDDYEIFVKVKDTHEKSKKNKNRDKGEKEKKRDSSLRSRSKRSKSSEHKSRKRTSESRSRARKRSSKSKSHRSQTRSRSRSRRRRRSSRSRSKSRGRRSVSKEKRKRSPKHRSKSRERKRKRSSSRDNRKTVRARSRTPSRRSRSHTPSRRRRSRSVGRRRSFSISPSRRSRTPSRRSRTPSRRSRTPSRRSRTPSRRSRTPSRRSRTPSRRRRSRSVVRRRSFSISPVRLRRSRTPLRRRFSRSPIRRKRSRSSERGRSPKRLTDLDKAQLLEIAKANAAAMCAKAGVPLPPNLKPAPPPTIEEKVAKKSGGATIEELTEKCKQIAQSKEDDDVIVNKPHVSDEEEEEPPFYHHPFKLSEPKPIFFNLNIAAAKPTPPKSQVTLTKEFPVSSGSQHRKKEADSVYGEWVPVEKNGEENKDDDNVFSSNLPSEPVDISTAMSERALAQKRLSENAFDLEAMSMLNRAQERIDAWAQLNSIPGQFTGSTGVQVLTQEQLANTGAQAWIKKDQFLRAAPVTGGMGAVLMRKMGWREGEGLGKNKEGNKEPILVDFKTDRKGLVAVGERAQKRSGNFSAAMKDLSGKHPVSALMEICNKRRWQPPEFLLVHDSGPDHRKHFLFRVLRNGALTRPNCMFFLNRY
# UniProt O43151, sequence (O43151 whole entry): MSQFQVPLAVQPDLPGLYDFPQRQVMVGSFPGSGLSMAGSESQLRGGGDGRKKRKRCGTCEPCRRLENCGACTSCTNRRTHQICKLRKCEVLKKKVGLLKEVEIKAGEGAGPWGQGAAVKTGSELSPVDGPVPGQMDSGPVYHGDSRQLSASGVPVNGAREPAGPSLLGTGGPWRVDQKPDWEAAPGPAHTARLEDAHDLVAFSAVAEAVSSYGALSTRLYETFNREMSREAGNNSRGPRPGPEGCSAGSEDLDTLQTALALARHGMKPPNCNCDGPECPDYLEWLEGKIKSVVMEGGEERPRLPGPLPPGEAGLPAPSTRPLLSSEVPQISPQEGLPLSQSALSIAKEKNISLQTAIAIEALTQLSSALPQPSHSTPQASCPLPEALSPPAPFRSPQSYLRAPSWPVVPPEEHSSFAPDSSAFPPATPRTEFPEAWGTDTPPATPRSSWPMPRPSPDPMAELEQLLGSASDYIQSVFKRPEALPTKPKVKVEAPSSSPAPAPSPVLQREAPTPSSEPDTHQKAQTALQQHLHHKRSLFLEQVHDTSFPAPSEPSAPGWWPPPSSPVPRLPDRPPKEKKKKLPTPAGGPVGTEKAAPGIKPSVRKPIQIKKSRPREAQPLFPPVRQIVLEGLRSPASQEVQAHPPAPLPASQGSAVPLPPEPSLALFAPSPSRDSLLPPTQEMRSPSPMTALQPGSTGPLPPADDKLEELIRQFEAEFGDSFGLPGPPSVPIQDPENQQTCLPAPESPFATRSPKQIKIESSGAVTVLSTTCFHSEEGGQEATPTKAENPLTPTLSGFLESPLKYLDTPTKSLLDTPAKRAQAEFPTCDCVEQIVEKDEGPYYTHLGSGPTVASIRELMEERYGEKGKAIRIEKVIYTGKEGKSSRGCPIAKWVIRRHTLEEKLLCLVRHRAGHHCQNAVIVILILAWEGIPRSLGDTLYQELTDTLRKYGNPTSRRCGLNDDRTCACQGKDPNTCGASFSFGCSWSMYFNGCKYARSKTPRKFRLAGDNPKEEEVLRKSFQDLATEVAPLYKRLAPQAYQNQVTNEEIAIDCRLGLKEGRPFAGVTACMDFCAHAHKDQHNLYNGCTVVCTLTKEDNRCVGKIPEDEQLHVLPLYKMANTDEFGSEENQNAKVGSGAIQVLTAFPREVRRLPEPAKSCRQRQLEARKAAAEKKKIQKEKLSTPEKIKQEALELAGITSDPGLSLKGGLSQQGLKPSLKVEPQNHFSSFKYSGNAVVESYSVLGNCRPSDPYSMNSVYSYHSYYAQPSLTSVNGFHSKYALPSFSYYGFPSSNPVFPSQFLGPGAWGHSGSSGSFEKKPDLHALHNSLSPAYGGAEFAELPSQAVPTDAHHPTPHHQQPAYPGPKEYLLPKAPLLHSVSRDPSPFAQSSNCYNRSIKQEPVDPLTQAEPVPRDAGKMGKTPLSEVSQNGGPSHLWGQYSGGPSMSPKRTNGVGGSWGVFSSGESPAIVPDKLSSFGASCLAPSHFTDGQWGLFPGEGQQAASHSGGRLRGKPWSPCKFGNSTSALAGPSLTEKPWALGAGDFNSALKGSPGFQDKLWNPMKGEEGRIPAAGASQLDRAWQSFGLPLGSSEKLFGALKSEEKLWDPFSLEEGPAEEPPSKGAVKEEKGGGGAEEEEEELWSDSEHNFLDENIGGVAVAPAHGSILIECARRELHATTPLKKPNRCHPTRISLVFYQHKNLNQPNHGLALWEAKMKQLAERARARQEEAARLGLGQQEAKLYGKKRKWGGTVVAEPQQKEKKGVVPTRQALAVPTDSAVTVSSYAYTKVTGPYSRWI
# UniProt P49458, sequence (P49458 whole entry, looked up): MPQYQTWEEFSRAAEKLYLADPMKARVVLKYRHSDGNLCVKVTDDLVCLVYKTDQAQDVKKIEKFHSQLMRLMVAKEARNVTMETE
row,Target,probe-labelled cysteine peptide fold change
1,THG1L_Q9NWX6_47_DFEADDTCLAHCWVVVR (UniProt Q9NWX6),-0.0809
2,TMEM192_Q8IY95_266_RLLALTSSDLGCQPSR (UniProt Q8IY95),-0.0328
3,TEPSIN_Q96N21_273_ACGLLNCEAVLQLLTCHLR (UniProt Q96N21),0.821
4,TBCE_Q15813_141_NCAVSCAGEK (UniProt Q15813),-0.11
5,TARSL2_A2RTX5_637_YHQCATIQLDFQLPIR (UniProt A2RTX5),0.00987
6,TATDN3_Q17R31_66_YNGFVLPCLGVHPVQGLPPEDQR (UniProt Q17R31),0.0121
7,TOR2A_Q5JU69_54_CTLGAFCECDFRPDLPGLECDLAQHLAGQHLAK (UniProt Q5JU69),-0.184
8,SON_P18583_92_CVSVQTDPTDEIPTKK (UniProt P18583),-0.351
9,TBC1D13_Q9NVG8_387_LLQDYPITDVCQILQK (UniProt Q9NVG8),-0.0681
10,TNS3_Q68CZ2_88_MCTICK (UniProt Q68CZ2),-0.357
11,TNFAIP3_P21580_158_SQEFVETGLCYDTR (UniProt P21580),-0.274
12,SQOR_Q9Y6N5_201_CAGAPQK (UniProt Q9Y6N5),-0.191
13,TBC1D13_Q9NVG8_145_ATDYPCLLILDPQNEFETLR (UniProt Q9NVG8),-0.0238
14,TEP1_Q99973_2105_TPVLIHSFPACHR (UniProt Q99973),-0.0307
15,SRP9_P49458_48_VTDDLVCLVYK (UniProt P49458),0.216
16,STXBP2_Q15833_110_AAHIFFTDTCPEPLFSELGR (UniProt Q15833),0.0186
17,TBL3_Q12788_526_GLWCVQFSPMDQVLATASADGTIK (UniProt Q12788),0.119
18,ST14_Q9Y5Y6_602+604_DCDCGLR (UniProt Q9Y5Y6),-0.217
19,SRPK2_P78362_320_IIEENITSAAPSNDQDGEYCPEVK (UniProt P78362),-0.0943
20,TMEM120A_Q9BXJ8_47_LQNNCTSSITR (UniProt Q9BXJ8),-0.176

row,Target,probe-labelled cysteine peptide fold change
1,SPCS2_Q15005_17+26_SGGSGGCSGAGGASNCGTGSGR (UniProt Q15005),-0.494
2,TOP2A_P11388_170_LCNIFSTK (UniProt P11388),-0.173
3,STRADA_Q7RTN6_107_INLEACSNEMVTFLQGELHVSK (UniProt Q7RTN6),0.391
4,SURF2_Q15527_29+38_CILTGHELPCR (UniProt Q15527),0.0902
5,TOP1_P11387_504_AGNEKEEGETADTVGCCSLR (UniProt P11387),-0.0614
6,SYK_P43405_89+101_THASPADLCHYHSQESDGLVCLLK (UniProt P43405),-0.0638
7,SSH3_Q8TE77_434_QYECSLEQALR (UniProt Q8TE77),-0.058
8,TOE1_Q96GM8_80_SLLNQCIEER (UniProt Q96GM8),-0.52
9,SNTB1_Q13884_515_DGEIQLDLHSCPK (UniProt Q13884),-0.136
10,TPI1_P60174_164_VAHALAEGLGVIACIGEK (UniProt P60174),0.0839
11,THADA_Q6YHU6_1605_ENHPECFCK (UniProt Q6YHU6),-0.00737
12,TMEM173_Q86WV6_12_PHSSLHPSIPCPR (UniProt Q86WV6),0.0393
13,TBC1D4_O60343_74_SQKPEAGGCGAPAAR (UniProt O60343),-0.579
14,SUGP2_Q8IX01_417_NCFFEIIKPFDK (UniProt Q8IX01),-0.328
15,TARS_P26639_467_RFQQDDAHIFCAMEQIEDEIK (UniProt P26639),0.126
16,TOPBP1_Q92547_911_VVVCVSK (UniProt Q92547),-0.0487
17,TBCB_Q99426_51_LELLVGSPASCMELELYGVDDK (UniProt Q99426),0.0991
18,TMEM147_Q9BVK8_116_CIPLWVGAR (UniProt Q9BVK8),-0.0315
19,TET3_O43151_1381_GKPWSPCK (UniProt O43151),-0.379
20,STRN_O43815_316_EDQCLMPEAWNVDQGVITK (UniProt O43815),-0.23

# Same assay, conditions: 50 µM; THP-1; incubation time: 4 h
row,Target,probe-labelled cysteine peptide fold change
1,THG1L_Q9NWX6_47_DFEADDTCLAHCWVVVR (UniProt Q9NWX6),0.0136
2,TMEM192_Q8IY95_266_RLLALTSSDLGCQPSR (UniProt Q8IY95),0.17
3,TEPSIN_Q96N21_273_ACGLLNCEAVLQLLTCHLR (UniProt Q96N21),2.62
4,TBCE_Q15813_141_NCAVSCAGEK (UniProt Q15813),-1.39
5,TARSL2_A2RTX5_637_YHQCATIQLDFQLPIR (UniProt A2RTX5),0.158
6,TATDN3_Q17R31_66_YNGFVLPCLGVHPVQGLPPEDQR (UniProt Q17R31),1.04
7,TOR2A_Q5JU69_54_CTLGAFCECDFRPDLPGLECDLAQHLAGQHLAK (UniProt Q5JU69),0.309
8,SON_P18583_92_CVSVQTDPTDEIPTKK (UniProt P18583),-1.24
9,TBC1D13_Q9NVG8_387_LLQDYPITDVCQILQK (UniProt Q9NVG8),-0.374
10,TNS3_Q68CZ2_88_MCTICK (UniProt Q68CZ2),-0.873
11,TNFAIP3_P21580_158_SQEFVETGLCYDTR (UniProt P21580),0.0322
12,SQOR_Q9Y6N5_201_CAGAPQK (UniProt Q9Y6N5),-0.122
13,TBC1D13_Q9NVG8_145_ATDYPCLLILDPQNEFETLR (UniProt Q9NVG8),0.373
14,TEP1_Q99973_2105_TPVLIHSFPACHR (UniProt Q99973),-0.291
15,SRP9_P49458_48_VTDDLVCLVYK (UniProt P49458),-0.255
16,STXBP2_Q15833_110_AAHIFFTDTCPEPLFSELGR (UniProt Q15833),0.272
17,TBL3_Q12788_526_GLWCVQFSPMDQVLATASADGTIK (UniProt Q12788),0.0335
18,ST14_Q9Y5Y6_602+604_DCDCGLR (UniProt Q9Y5Y6),-1.07
19,SRPK2_P78362_320_IIEENITSAAPSNDQDGEYCPEVK (UniProt P78362),0.0113
20,TMEM120A_Q9BXJ8_47_LQNNCTSSITR (UniProt Q9BXJ8),-0.0504

row,Target,probe-labelled cysteine peptide fold change
1,SPCS2_Q15005_17+26_SGGSGGCSGAGGASNCGTGSGR (UniProt Q15005),-1.1
2,TOP2A_P11388_170_LCNIFSTK (UniProt P11388),-0.0147
3,STRADA_Q7RTN6_107_INLEACSNEMVTFLQGELHVSK (UniProt Q7RTN6),0.345
4,SURF2_Q15527_29+38_CILTGHELPCR (UniProt Q15527),-0.0729
5,TOP1_P11387_504_AGNEKEEGETADTVGCCSLR (UniProt P11387),-1.22
6,SYK_P43405_89+101_THASPADLCHYHSQESDGLVCLLK (UniProt P43405),-0.0651
7,SSH3_Q8TE77_434_QYECSLEQALR (UniProt Q8TE77),-0.0996
8,TOE1_Q96GM8_80_SLLNQCIEER (UniProt Q96GM8),-2.28
9,SNTB1_Q13884_515_DGEIQLDLHSCPK (UniProt Q13884),1
10,TPI1_P60174_164_VAHALAEGLGVIACIGEK (UniProt P60174),0.00853
11,THADA_Q6YHU6_1605_ENHPECFCK (UniProt Q6YHU6),0.033
12,TMEM173_Q86WV6_12_PHSSLHPSIPCPR (UniProt Q86WV6),-0.625
13,TBC1D4_O60343_74_SQKPEAGGCGAPAAR (UniProt O60343),-1.59
14,SUGP2_Q8IX01_417_NCFFEIIKPFDK (UniProt Q8IX01),-1.49
15,TARS_P26639_467_RFQQDDAHIFCAMEQIEDEIK (UniProt P26639),0.326
16,TOPBP1_Q92547_911_VVVCVSK (UniProt Q92547),-0.114
17,TBCB_Q99426_51_LELLVGSPASCMELELYGVDDK (UniProt Q99426),0.421
18,TMEM147_Q9BVK8_116_CIPLWVGAR (UniProt Q9BVK8),-0.102
19,TET3_O43151_1381_GKPWSPCK (UniProt O43151),-1.3
20,STRN_O43815_316_EDQCLMPEAWNVDQGVITK (UniProt O43815),-0.374
